ChEMBL document CHEMBL4888484, “Replenishing the malaria drug discovery pipeline: Screening and hit evaluation of the MMV Hit Generation Library 1 (HGL1) against asexual blood stage Plasmodium falciparum ,using a nano luciferase reporter read-out” (2022)
Screen size: about 150,000 compounds; about 540 (0.36%) showed an effect of 50% or more. Only a selection was taken, and strong results are over-represented in it overall.

Test system: Plasmodium falciparum
Experiment: Primary screen in NF54 nanoGlo assay, in single point, at 2uM, 72h; a lower Z score goes with more inhibition
Assay type: functional, Erythrocyte
Conditions: timepoint 72 hour

Compound | % Inhibition [%] | Z score
CC(C)(C)OC(=O)N1CC2CC1C2C(=O)NCC1CCCO1 (centres undefined) | 14 | -1.67
CC(C)N(Cc1ccccc1)C(=O)Cc1csc(-c2cccnc2)n1 | -7 | 0.9
COc1ccccc1-n1nc(C)c(Cc2ccccc2)c1O | 31 | -3.49
CCc1nnc2c(S(=O)(=O)N(Cc3cccc(Cl)c3)c3ccccc3)cccn12 | -17 | 2.2
CCc1noc(-c2cccnc2-n2cnc(C(=O)NCc3ccccc3F)c2)n1 | 35 | -3.92
N#Cc1nc2c(C#N)c(N)n(CCc3ccccc3)c2nc1C#N | 88 | -11.87
CCc1ccccc1C(=O)OCc1nccn1C | -3 | 0.26
COc1cc2ccc1OCC(=O)N[C@@H](C)C(=O)N(C)CCCCN(C(=O)c1cc(Cl)cn1C)CCCNC2=O | -24 | 3.05
CCCc1nnsc1C(=O)N1CCc2nc(NC(=O)OCC)sc2C1 | -5 | 1.08
C[n+]1ccccc1/C=C/c1c[nH]c2ccccc12 | 91 | -8.06
COc1cccc(-c2nc(C)c(C(=O)NC[C@@H]3CCCN4CCCCC34)s2)c1 (some centres undefined) | -1 | 0.17
Oc1ccc(-c2cc(O)cc(CC[C@H]3CCCCN3)c2)nc1 | -14 | 1.77
O=C(Nc1nncs1)c1occc1-c1ccccc1 | -6 | 0.51
Cc1ccn2c(C(=O)NCc3cc(F)ccc3C)nnc2n1 | -17 | 3.23
O=C(Cc1ccc(N(Cc2cccc(F)c2)C(=O)C2CCCC2)cc1)NCCN1CCCCC1 | 59 | -9.89
Cc1cccc(C(NC(=O)[C@@H]2CCCO2)C(F)(F)F)c1 (some centres undefined) | -6 | 0.81
Cc1oc(-c2ccc(C(=O)NCCN(C)C)cc2)nc1CN1CCc2ccccc21 | -14 | 1.84
CCc1cc(NC(=O)N[C@@H](C)c2nc(C(F)(F)F)no2)n(C)n1 | -7 | 1
CCNC(=O)N1CC[C@H](Oc2ccc3ccccc3n2)C1 | 57 | -3
C[C@@H](CNc1nc(-c2ccccc2)nc2nc(-c3ccc(Cl)cc3)oc12)N1CCCCC1 | 79 | -10.9
CCN1C(=O)c2ccccc2N2C(=O)CC[C@@]12C(=O)Nc1cccc(OC)c1 | 92 | -11.06

Compound | % Inhibition [%] | Z score
C[C@@H](C1CC1)N(C1CC1)S(=O)(=O)c1cccc2c1N=S=N2 | 38 | -0.53
COc1cc(C)c(S(=O)(=O)N2CCc3cc4ccccc4nc32)cc1C | -10 | 1.11
Cc1nc2cc(NC(=O)c3ccccn3)ccc2o1 | 11 | -1.99
Cc1ccc(NC(=O)Cn2cc(S(=O)(=O)N3CCCCCC3)ccc2=O)c(C)c1 | -2 | 0.3
COc1cc(C)c(-c2ccc(C(=O)N3CCCCCC3)cc2)cn1 | -10 | 1.56
COc1ccc(-c2nc3c(c(N4CCC[C@@H]4C)n2)CCOCC3)cc1 | -10 | 0.99
Cn1cc(Cl)cc1C(=O)N1CCN(Cc2ccccc2F)C(=O)C1 | -2 | 0.24
Cc1cccc2ncnc(N(C)C3CC[S+]([O-])CC3)c12 (centres undefined) | 3 | -0.52
Cc1ccc(N2C(=O)c3ccccc3[C@@H]2c2c[nH]c3ccccc23)cc1 | 63 | -5.25
O=C(c1cnnn1-c1cccc(F)c1)N1CCCC12CCC2 | -1 | 0.15
Cc1nn(C)c(C)c1CC(=O)N1CCC2(CCC2)S(=O)(=O)CC1 | -5 | 0.46
C[C@@H](c1cccnc1)N(C)CC(=O)Nc1nccs1 | 9 | -1.03
O=C(c1nnn(-c2ccccc2Cl)c1-c1cccnc1)N1CCN(c2ccccc2)CC1 | -8 | 0.9
CNc1snc(C)c1C(=O)N1CCN(Cc2ccc(-c3cccc(F)c3)s2)CC1 | 2 | -0.21
Cc1ccc(C(=O)Nc2cccc(N3CCCCCC3)c2)c(=O)[nH]1 | -12 | 1.57
Nc1ccc(C2(c3ccc(N)cc3)c3ccccc3C(=O)c3ccccc32)cc1 | 18 | -2.61
OCc1cc(CO)c(O)c(CCc2ccccc2)n1 | -7 | 1.32
Cc1ccc(C(=O)Nc2ncn(Cc3c(F)cccc3Cl)n2)cc1 | -15 | 1.74
C[C@H](Nc1nc(N(C)C)nc2ccccc12)c1ccccc1 | -5 | 0.67
CC(C)(C)c1ccc(=O)n(CC2CN(c3cnsn3)C2)n1 | -16 | 2.38
CC[C@@]1(C)CCCN(C(=O)Cc2c(C)noc2Cl)C1 | 85 | -13.67
